RPL19A TOR yeast: yeast TOR pathway RPL19A-GFP modulation; S. cerevisiae RPL19A-GFP strain, flow cytometry, 3 h; hits give low values; percent response vs DMSO, % at 10 µM; 0.3% of 330,000 active; AID 2025;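 active = percent response vs DMSO below 50%; inconclusive = fewer than 70 events counted for the yeast strain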;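 note: median channel GFP fluorescence of the barcoded RPL19A-GFP strain; ratio of sample median GFP to plate DMSO average so 100% = DMSO; lower means less RPL19A-GFP as with rapamycin TOR inhibition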
LAP4-GFP MLPCN: alters LAP4-GFP fluorescence in TOR pathway yeast screen; GFP response vs DMSO, % at 10 µM; 0.34% of 320,000 active; S. cerevisiae LAP4-GFP multiplex, flow cytometry GFP, 3 h; median GFP as percent of DMSO wells; AID 2023;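 active = GFP response vs DMSO above a set limit, about the screen mean plus 3 SD, cut at about 150% in these data; inconclusive = under 70 cell events counted for the yeast strain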
CIT2 TOR yeast: modulators of TOR pathway CIT2-GFP in S. cerevisiae; S. cerevisiae CIT2-GFP strain, flow cytometry, 3 h; 100 means same as DMSO wells; 0.065% of 320,000 active; GFP response vs DMSO, % at 10 µM;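 active = GFP response relative to DMSO above a set limit, near the screen mean plus 3 SD, cut at about 150% in these data; inconclusive = Fewer than 70 cells measured for a yeast strain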;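 note: ratio of well median GFP fluorescence to mean of DMSO wells on the plate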
AGP1 TOR yeast: alters AGP1-GFP fluorescence in TOR pathway yeast screen | S. cerevisiae AGP1-GFP multiplex flow cytometry, 3 h; GFP as percent of DMSO wells | GFP response vs DMSO, % at 10 µM | 0.02% of 320,000 active | AID 2066;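 active = GFP response relative to DMSO above a set limit, near screen average plus 3 SD, cut at about 150% in these data; inconclusive = fewer than 70 cells counted for the yeast strain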;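 note: median GFP channel fluorescence of the gated AGP1 strain per well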
VLA-4 inh: inhibition in a human VLA-4 binding assay. inhibition, % (about 7 µM as worked out from the volumes in the protocol). AID 2557. 0.2% of 330,000 active. VLA-4 expressing cells, ligand binding flow cytometry; in the data active = inhibition above about 50%
Target sequence (P13612 whole entry, looked up): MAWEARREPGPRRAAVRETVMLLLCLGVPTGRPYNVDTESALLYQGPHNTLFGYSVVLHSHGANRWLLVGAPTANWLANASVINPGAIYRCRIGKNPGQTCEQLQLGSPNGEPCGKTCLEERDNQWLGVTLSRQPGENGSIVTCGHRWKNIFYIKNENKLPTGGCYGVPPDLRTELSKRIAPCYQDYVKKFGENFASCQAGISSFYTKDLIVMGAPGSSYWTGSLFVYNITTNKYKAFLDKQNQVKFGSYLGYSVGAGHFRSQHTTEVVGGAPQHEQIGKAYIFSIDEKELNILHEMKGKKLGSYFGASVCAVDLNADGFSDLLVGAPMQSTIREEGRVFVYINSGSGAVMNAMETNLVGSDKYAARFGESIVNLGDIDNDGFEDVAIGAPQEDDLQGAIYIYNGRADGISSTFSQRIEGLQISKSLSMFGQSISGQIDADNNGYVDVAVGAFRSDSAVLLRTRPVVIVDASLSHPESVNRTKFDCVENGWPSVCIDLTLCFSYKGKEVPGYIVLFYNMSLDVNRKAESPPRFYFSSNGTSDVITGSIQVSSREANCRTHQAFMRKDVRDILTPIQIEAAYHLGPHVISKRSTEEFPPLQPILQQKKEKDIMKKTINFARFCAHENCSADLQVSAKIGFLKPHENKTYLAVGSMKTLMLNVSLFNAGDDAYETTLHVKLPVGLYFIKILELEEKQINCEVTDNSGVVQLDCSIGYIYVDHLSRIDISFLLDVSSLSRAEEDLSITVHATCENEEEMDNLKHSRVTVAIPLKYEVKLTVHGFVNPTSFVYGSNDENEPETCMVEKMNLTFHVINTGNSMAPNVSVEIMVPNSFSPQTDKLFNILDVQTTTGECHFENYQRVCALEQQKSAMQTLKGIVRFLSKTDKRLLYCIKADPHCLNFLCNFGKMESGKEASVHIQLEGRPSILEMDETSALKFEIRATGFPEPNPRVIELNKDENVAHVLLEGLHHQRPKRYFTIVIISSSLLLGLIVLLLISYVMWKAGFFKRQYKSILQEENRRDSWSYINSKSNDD
MEP2-GFP yeast: yeast TOR pathway MEP2-GFP modulation; 0.51% of 330,000 active; GFP response vs DMSO, % at 10 µM; S. cerevisiae MEP2-GFP strain, flow cytometry GFP, 3 h; 100% = DMSO control level;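 active = GFP response versus DMSO above a set limit, roughly screen mean plus 3 SD, cut at about 180% in these data; inconclusive = fewer than 70 cells counted for a yeast strain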;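 note: median GFP fluorescence of the barcode-gated MEP2-GFP cells per well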
Numbers without * were called inactive; ? = inconclusive; / = not tested or not shown; + = active, no number; [ ] = remark or other dose. A selection: hits, their analogues and other compounds. The true share with any hit is near 1.1%.

SMILES	RPL19A TOR yeast	LAP4-GFP MLPCN	CIT2 TOR yeast	AGP1 TOR yeast	VLA-4 inh	MEP2-GFP yeast
CCOc1ccc(CCNC(=O)CSc2n[nH]c(N)n2)cc1OCC	105.8	77.8	/	92.5	-1.7	97.1
O=C(c1ccccc1NS(=O)(=O)c1cccc([N+](=O)[O-])c1)N1CCCC1	97.2	106.2	97.4	99.4	0.6	101.6
Cc1cc(=O)[nH]c(N/N=C/c2cccs2)n1	47.0*[may fluoresce violet]	87.5	?	25.4	14.2	308.4*[may fluoresce violet]
Cc1ccc(C(=O)N/C(=C\c2ccc(Cl)cc2)C(=O)NCCN2CCOCC2)cc1	53.1	80.3	?	?	2.4	361.2*[may fluoresce violet]
CCN1CCN(CCNC(=O)c2ccc3nc(-c4cccc(C)c4)c(-c4cccc(C)c4)nc3c2)CC1	16.1*[may fluoresce violet]	79.5	?	?	5.2	137.5
CCC(C)c1ccc(N(C(=O)c2ccco2)C(C(=O)NC2CCCC2)c2cccnc2)cc1 (configuration not stated)	55.4	70.7	?	15.0	-42.4	271.5*[may fluoresce violet]
O=C(CSc1cn[nH]n1)Nc1ccccc1C(=O)O	92.8	85.0	91.2	91.3	-8.3	95.6
CC(=O)N1CCN(c2ccc(Nc3ncnc4c3oc3ccccc34)cc2)CC1	22.1*[may fluoresce violet]	90.7	?	/	10.9	427.3*[may fluoresce violet]
Cc1ccc(/C=C2\SC(=S)N(CCC(=O)NNC(=O)c3cccc(O)c3)C2=O)cc1	21.4*[may fluoresce violet]	78.5	?	14.3	-3.5	150.7
O=C(/C=C/c1ccc(-c2ccccc2[N+](=O)[O-])o1)c1ccc(Br)cc1	98.8	162.0*	92.8	93.4	-6.5	98.0
COc1ccccc1N1CCN(C(=O)CSc2ccc3c(C)cc(C)nc3n2)CC1	12.9*[may fluoresce violet]	?	?	?	-14.4	?
COc1ccc(NC(=S)N2CCC(NC(=O)c3ccco3)CC2)cc1	101.0	98.2	111.3	104.9	2.2	108.5
Cc1ccc(-n2c(C)nnc2SCC(=O)N(C)C2CCS(=O)(=O)C2)cc1 (configuration not stated)	107.1	106.1	105.6	106.6	2.9	107.5
CN(C)c1c2ccccc2nc2c(F)c(F)c(F)c(F)c12	65.1	67.7	?	?	-28.5	188.0*[may fluoresce violet]
CC(C)OC(=O)c1cc(NC(=S)Nc2ccc([N+](=O)[O-])cc2)cc(C(=O)OC(C)C)c1	53.2	95.1	?	25.9	2.3	261.4*[may fluoresce violet]
COc1ccc(C(=O)N/N=C/c2c[nH]c3ccccc23)cc1	16.8*[may fluoresce violet]	?	?	?	2.2	247.1*[may fluoresce violet]
CCN(CC)Cc1c(C(=O)N/N=C/c2cccc3ccccc23)nnn1-c1nonc1N	99.0	102.0	105.7	96.1	12.4	111.5
Cc1cccnc1CN1CCN(Cc2nc(C(c3ccccc3)c3ccccc3)no2)CC1	100.9	104.9	99.3	113.5	1.0	107.1
CS(=O)(=O)c1ccc(Sc2nc3ccccc3s2)c([N+](=O)[O-])c1	100.2	98.5	100.0	95.9	18.6	100.4
CCn1c(SCC(=O)Nc2ccc(F)cc2)nnc1-c1cnccn1	38.2*[may fluoresce violet]	84.5	?	18.7	3.1	168.6
COc1cccc(/C=C2/SC(=S)N(CCCC(=O)Nc3ccc(O)cc3)C2=O)c1	102.6	100.7	103.0	99.0	6.6	96.3
COc1cccc(C(=O)NCCS(=O)(=O)N2CCN(C(=O)c3ccco3)CC2)c1	88.1	90.1	88.1	88.1	5.5	93.8
CC(C)Oc1ccc(CNC(=O)CCCN2C(=O)C(c3ccccc3)Oc3cccnc32)cc1 (configuration not stated)	93.6	90.7	100.3	89.8	26.0	115.3
Cc1cccc(NC(=O)N2CCCc3ccccc32)c1C	121.6	87.6	87.7	89.5	1.4	110.8
O=C(O)c1cc(-c2c[nH]c3ccccc23)nc2cc3ccccc3cc12	22.9*[may fluoresce violet]	69.0	?	?	0.6	636.2*[may fluoresce violet]
SMILES	RPL19A TOR yeast	LAP4-GFP MLPCN	CIT2 TOR yeast	AGP1 TOR yeast	VLA-4 inh	MEP2-GFP yeast
Oc1c(Br)cc(Br)cc1/C=N/c1nc2c(s1)CCCC2	47.0*[may fluoresce violet]	103.0	?	14.9	-10.9	90.3
COc1cccc(/C=N/NC(=O)CC2C(=O)NN=C2C)c1O (configuration not stated)	11.2*[may fluoresce violet]	?	?	?	1.8	?
CCOC(=O)C1(CC)NC(c2ccco2)C2C(=O)N(c3ccc(C)cc3)C(=O)C21 (configuration not stated)	97.8	91.8	94.4	99.3	6.2	97.1
O=C(CN(C(=O)c1csnn1)c1cccc(C(F)(F)F)c1)NC1CCCC1	91.8	91.2	88.3	91.3	-1.2	96.5
O=C(CCCC(=O)OCC1CCCO1)OCC1CCCO1 (configuration not stated)	52.6	99.5	?	/	3.2	281.1*[may fluoresce violet]
CCN(C[C@H]1N[C@@](Cc2ccccc2)(C(=O)OC)[C@H]2C(=O)N(Cc3ccccc3)C(=O)[C@@H]12)S(=O)(=O)c1ccc(C(F)(F)F)cc1	104.0	104.2	98.5	103.6	-17.3	100.9
O=P(c1ccccc1)(c1ccccc1)N(c1ccccc1)c1ccccc1	100.1	89.5	97.5	97.6	-15.8	96.1
O=C(CSc1nccc(=O)[nH]1)NCc1ccco1	99.0	107.7	97.5	103.5	12.9	119.6
O=S1(=O)N=C2CCCCCN2C(c2ccc(F)cc2)N1 (configuration not stated)	17.2*[may fluoresce violet]	104.8	?	?	0.7	191.9*[may fluoresce violet]
NCCC1CCCC(CCN)N1 (configuration not stated)	?	453.5*[may fluoresce red]	85.9	85.3	-259.4	109.5
O=C(Cn1cnnn1)NC1CCCN(Cc2ccccc2F)C1 (configuration not stated)	104.3	95.2	104.0	103.2	23.1	97.9
Cc1nn(CC(=O)N2CCOCC2)c(=O)c2c1sc1ccccc12	16.6*[may fluoresce violet]	83.5	?	?	9.8	171.1
Cc1cc(NC(=O)c2cccc(S(=O)(=O)N3CCCCC3)c2)no1	100.3	105.1	89.9	104.5	-7.6	103.8
CC12CCC(C(=O)N3CCCc4ccccc43)(CC1=O)C2(C)C (configuration not stated)	98.7	106.4	92.0	100.0	3.5	103.8
CN(CC(=O)Nc1ccccc1Cl)C(=O)CSc1nnc(N)s1	40.3*[may fluoresce violet]	?	?	?	0.0	129.0
Cc1[nH]c2ccccc2c1C(=O)C(=O)NCc1ccncc1	104.4	91.8	101.7	103.2	7.8	103.2
Cc1ccc(F)cc1NC(=O)N1CCNC(=O)C1CC(=O)Nc1cc(Cl)ccc1Cl (configuration not stated)	90.8	117.5	153.8*[may fluoresce green]	114.9	3.5	103.1
COc1ccc(/C=N/NC(=O)c2ccncc2)c(C(=O)O)c1OC	95.9	106.2	100.7	108.8	2.8	93.1

Screens deposited in PubChem BioAssay by NMMLSC.
